PubChem BioAssay
The source made the active and inactive calls.

What was measured:
[1] = small molecules captured by biotinylated probe aFSTL3 – biochemical, small-molecule microarray, fluorescence 635/667, stem cell growth factor project, primary screen (AID 1064); conditions: higher = more signal;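 also: measures binding of the biotinylated anti-FSTL3 antibody to printed compounds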
[2] = binders from COS7 lysate, DM2A8 probe, primary screen, torsin A project, cell lysate, small-molecule microarray, fluorescence 635/667 (AID 1065); conditions: higher = more signal, COS7 lysate expressing mutant human TOR1A
[3] = small molecules captured by biotinylated probe aFGF2 – biochemical, small-molecule microarray, fluorescence 635/667, stem cell growth factor project, primary screen (AID 1067); conditions: higher = more signal;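 also: measures binding of biotinylated aFGF2 protein to printed compounds on slides; z-score merges feature fluorescence and signal-to-noise across triplicate slides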
[4] = small molecules captured by biotinylated probe aFGF10 – biochemical, small-molecule microarray, fluorescence 635/667, stem cell growth factor project, primary screen (AID 1071); conditions: higher = more signal;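 also: score merges 667 nm spot intensity and signal to noise from triplicate slides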
[5] = target: Neurogenic locus notch homolog protein 2 (Homo sapiens) (UniProt Q04721); assay: small molecules binding Notch2 protein – biochemical, small-molecule microarray, 635 nm fluorescence, stem cell growth factors, primary screen (AID 1073); conditions: higher = more signal
[6] = target: Pro-neuregulin-1, membrane-bound isoform (Homo sapiens) (UniProt Q02297); assay: small molecules binding neuregulin-1 protein – biochemical, small-molecule microarray, fluorescence 635/667, psychiatric disease protein project, primary screen (AID 1075); conditions: NRG1 binding, 635 nm fluorescence, higher = more signal;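 also: score combines 667 nm spot fluorescence with signal to noise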
[7] = tested on: Neuregulin-1 EGF-like domain; assay: small molecules binding NRG1 EGF domain – biochemical, small-molecule microarray, 635 nm fluorescence, primary screen (AID 1081); conditions: higher = more signal;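 also: binding of the protein to compounds printed on small-molecule microarray slides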
[8] = FRG1 expression reporter modulators in myotubes – cell-based, C2C12 myotubes, firefly/Renilla luciferase, luminescence, FRG1 inhibition for FSHD, primary screen (AID 1084); conditions: FRG1 promoter luciferase, higher = more signal, called active from +8 up or from −8 down
[9] = small molecules captured by biotinylated probe aFST – biochemical, small-molecule microarray, fluorescence 635/667, stem cell growth factor project, primary screen (AID 1086); conditions: higher = more signal;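 also: score merges 667 nm fluorescence with signal-to-noise of each printed compound spot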
[10] = binders of probe aHhip on microarray, primary screen, stem cell growth factor project, biochemical, small-molecule microarray, fluorescence 635/667 (AID 1087); conditions: higher = more signal;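 also: score merges spot fluorescence at 667nm with spot signal to noise ratio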

Sequence of Pro-neuregulin-1, membrane-bound isoform (Homo sapiens) (Q02297 whole entry, looked up, the tested form may be a part, canonical isoform): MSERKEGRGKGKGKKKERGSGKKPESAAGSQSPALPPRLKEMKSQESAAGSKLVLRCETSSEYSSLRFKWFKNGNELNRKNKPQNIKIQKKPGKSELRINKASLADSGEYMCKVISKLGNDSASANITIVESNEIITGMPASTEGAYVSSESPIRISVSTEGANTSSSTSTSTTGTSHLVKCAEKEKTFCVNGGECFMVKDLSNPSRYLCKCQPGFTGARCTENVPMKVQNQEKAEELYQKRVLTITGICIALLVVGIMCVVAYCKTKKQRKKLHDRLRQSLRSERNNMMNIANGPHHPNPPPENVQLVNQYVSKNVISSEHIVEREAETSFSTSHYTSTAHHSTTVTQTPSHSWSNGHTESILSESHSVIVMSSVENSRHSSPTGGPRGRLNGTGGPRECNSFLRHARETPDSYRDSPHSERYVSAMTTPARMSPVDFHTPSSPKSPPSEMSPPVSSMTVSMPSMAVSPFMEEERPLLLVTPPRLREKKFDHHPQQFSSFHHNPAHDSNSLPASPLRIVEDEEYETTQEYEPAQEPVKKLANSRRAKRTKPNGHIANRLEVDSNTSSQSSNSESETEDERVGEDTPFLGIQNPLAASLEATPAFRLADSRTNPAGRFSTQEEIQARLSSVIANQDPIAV
Sequence of Neurogenic locus notch homolog protein 2 (Homo sapiens) (Q04721 whole entry, looked up, canonical isoform): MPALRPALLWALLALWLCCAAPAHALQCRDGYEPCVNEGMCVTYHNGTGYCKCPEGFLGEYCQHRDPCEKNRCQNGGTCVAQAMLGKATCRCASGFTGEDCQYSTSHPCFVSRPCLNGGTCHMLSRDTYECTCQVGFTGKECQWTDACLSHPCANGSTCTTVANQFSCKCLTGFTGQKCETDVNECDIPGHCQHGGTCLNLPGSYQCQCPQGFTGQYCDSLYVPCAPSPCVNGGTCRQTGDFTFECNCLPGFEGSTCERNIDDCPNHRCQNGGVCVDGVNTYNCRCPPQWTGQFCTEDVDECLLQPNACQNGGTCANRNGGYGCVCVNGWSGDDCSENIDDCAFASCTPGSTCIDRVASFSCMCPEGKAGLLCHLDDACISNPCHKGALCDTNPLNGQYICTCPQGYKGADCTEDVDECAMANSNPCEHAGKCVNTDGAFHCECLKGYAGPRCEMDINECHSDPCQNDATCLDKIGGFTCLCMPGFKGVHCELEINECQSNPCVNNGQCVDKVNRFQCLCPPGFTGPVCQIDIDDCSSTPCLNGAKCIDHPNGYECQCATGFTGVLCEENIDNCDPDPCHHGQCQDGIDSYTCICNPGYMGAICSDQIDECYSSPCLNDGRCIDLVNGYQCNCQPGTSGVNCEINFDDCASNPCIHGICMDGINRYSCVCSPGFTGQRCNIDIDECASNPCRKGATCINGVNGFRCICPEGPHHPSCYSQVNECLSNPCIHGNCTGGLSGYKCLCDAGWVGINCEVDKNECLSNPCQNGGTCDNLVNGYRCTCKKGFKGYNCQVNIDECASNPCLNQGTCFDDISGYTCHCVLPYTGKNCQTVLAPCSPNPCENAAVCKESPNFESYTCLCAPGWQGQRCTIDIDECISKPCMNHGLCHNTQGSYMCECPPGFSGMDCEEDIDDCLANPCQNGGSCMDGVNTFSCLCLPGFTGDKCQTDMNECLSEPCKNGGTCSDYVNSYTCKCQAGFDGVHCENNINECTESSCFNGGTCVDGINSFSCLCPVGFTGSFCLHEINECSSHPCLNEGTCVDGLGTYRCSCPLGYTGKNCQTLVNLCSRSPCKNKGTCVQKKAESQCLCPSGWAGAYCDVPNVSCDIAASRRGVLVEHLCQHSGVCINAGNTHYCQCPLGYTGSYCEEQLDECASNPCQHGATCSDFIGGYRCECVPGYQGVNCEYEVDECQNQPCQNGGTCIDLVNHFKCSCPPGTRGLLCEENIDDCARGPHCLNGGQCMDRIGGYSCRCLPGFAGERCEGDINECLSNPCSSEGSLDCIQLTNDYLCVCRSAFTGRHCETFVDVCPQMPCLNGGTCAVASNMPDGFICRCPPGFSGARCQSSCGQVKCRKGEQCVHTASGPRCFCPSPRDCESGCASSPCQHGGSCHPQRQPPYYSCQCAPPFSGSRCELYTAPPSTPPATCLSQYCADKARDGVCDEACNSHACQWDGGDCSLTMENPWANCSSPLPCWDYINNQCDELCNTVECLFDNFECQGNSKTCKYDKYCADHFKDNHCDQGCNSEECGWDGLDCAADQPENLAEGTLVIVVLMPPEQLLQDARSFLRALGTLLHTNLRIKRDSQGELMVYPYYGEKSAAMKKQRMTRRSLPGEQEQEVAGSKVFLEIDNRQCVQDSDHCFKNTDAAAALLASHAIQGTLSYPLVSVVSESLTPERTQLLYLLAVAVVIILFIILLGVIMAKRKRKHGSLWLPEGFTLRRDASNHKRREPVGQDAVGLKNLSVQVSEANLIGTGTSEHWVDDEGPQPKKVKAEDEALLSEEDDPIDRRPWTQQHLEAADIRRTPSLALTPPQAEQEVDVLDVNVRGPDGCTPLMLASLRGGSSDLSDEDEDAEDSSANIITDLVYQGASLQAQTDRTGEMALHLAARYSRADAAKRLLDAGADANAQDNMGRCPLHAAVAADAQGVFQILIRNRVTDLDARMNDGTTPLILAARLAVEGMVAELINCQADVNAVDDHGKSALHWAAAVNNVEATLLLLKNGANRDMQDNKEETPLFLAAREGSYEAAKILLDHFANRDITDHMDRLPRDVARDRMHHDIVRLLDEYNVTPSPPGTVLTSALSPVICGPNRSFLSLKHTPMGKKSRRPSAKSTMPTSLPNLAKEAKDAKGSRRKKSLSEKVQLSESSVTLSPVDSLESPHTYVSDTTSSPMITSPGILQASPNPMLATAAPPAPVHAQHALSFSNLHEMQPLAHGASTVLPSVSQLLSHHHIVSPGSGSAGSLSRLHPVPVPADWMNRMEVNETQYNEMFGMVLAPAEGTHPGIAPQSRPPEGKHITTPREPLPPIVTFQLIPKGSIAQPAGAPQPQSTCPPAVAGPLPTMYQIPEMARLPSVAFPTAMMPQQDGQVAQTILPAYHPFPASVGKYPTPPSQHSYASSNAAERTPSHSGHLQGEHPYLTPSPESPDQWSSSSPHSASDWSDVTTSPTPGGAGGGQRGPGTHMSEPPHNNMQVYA

Structure (SMILES) | composite z-score [1] | composite z-score [2] | composite z-score [3] | composite z-score [4] | composite z-score [5] | composite z-score [6] | composite z-score [7] | z-score [8] | composite z-score [9] | composite z-score [10]
COC(=O)C=CCCc1coc(C=CCNC(=O)OC)n1 | -0.0195 | 0.924 | 0.202 | 0.833 | 0.485 | -0.0679 | 0.492 | 0.721 (inactive) | 1.04 | 0.851
CCOC(=O)[C@H](Cc1ccccc1)NC(=O)CCC1CC(OC(=O)NCCc2ccc(F)cc2)CC2(CCCC(COC(=O)NCC3CCCCC3)O2)O1 (stereo not given in full) | -0.509 | 0.574 | -0.0425 | 0.582 | 1.42 | 0.513 | 1.1 | -0.692 (inactive) | 0.676 | -0.302
O=C1CCCC=C1C(O)CCCCBr (stereo not given) | 0.383 | -0.0756 | -0.0695 | 0.0586 | 0.948 | 0.932 | 0.0079 | 6.9 (inactive) | 0.227 | -0.0994
Cc1ccc(S(=O)(=O)N[C@H]2COC(=O)CC=C[C@@H](C)COC(=O)CC=C[C@@H]2C)cc1 | -0.537 | 0.604 | -0.135 | 0.0963 | -0.094 | -0.326 | -0.0175 | 0.999 (inactive) | -0.135 | -0.466
Cc1cc2c(nc1C)CCCN2CC(O)CN1CCCc2nc(C)c(C)cc21 | 0.472 | 1.49 | 0.178 | 0.204 | 0.4 | 0.752 | 0.998 | -0.0397 (inactive) | 0.759 | 1.35
CCN1C(=O)[C@H]2[C@H]3[C@H](O)[C@H](O)CC(=O)[C@@H]3CC[C@H]2C1=O | -0.676 | 0.0277 | -0.0692 | 0.463 | 0.575 | 0.379 | 1.01 | -0.136 (inactive) | 0.276 | -0.226
CCOC(=O)[C@H](CC(C)C)NC(=O)CCC1CC(OC(=O)NCCc2ccc(F)cc2)CC2(CCCC(COC(=O)NCC(c3ccccc3)c3ccccc3)O2)O1 (stereo not given in full) | -0.65 | 0.149 | -0.136 | 0.433 | 0.787 | 0.221 | 1.12 | 2.36 (inactive) | 0.0026 | -0.236
CC(C)=CCCC(C)=CCON=C1C[C@@H](O)[C@@H](O)[C@@H]2[C@@H]3C(=O)N(C[C@@H]4CCCO4)C(=O)[C@@H]3CC[C@H]12 | -0.532 | 1.78 | -0.142 | 0.508 | 0.583 | 0.447 | 1.05 | -0.0588 (inactive) | 0.417 | -0.0645
CC(C)CON=C1C[C@@H](O)[C@@H](O)[C@@H]2[C@@H]3C(=O)N(C(C)(C)C)C(=O)[C@@H]3CC[C@H]12 | 1.33 | 0.275 | -0.133 | -0.136 | -0.681 | 0.414 | -0.099 | -0.392 (inactive) | -0.142 | -0.21
CC(CCN1CCCc2nc(C)c(C)cc21)=NO[C@@H](C)c1cc(-c2c(C)cc(C)cc2C)no1 | -0.34 | -0.685 | -0.0069 | 0.338 | 0.121 | 0.732 | 0.8 | -0.682 (inactive) | 0.0731 | -0.166
O=C(NN=C1C[C@@H](O)[C@@H](O)[C@@H]2[C@@H]3C(=O)N(C4CCCCC4)C(=O)[C@@H]3CC[C@@H]12)OCc1ccccc1 | -0.107 | 0.2 | -0.0667 | 0.0505 | -0.103 | -0.32 | -0.235 | 0.448 (inactive) | 0.818 | -0.16
CC(=O)OC[C@H]1OC(ON=CC[C@@H]2C=C[C@H](OC(C)=O)[C@@H](COC(C)=O)O2)[C@H](OC(C)=O)[C@@H](OC(C)=O)[C@@H]1OC(C)=O (stereo not given in full) | -0.314 | 0.585 | -0.076 | 0.398 | 0.94 | -0.555 | -0.595 | -0.0946 (inactive) | 0.52 | 0.0972
CC(C)=CCCC(C)=CCON=C1C[C@@H](O)[C@@H](O)[C@@H]2[C@@H]3C(=O)N(c4ccc(F)cc4F)C(=O)[C@@H]3CC[C@@H]12 | -0.245 | 0.87 | -0.116 | 0.546 | -0.205 | 0.895 | 0.314 | 0.656 (inactive) | 0.356 | 0.0505
COC(=O)[C@@H]1CC[C@H](C)[C@@H](c2ccc(C)cc2)N1C(=O)c1ccc(C=NO[C@H](C)c2cn([C@H](CO)Cc3ccccc3)nn2)cc1 | -0.02 | 0.522 | -0.0563 | 0.674 | 0.672 | -0.0294 | 1.12 | 0.0599 (inactive) | 0.517 | 0.837
CON=C[C@@H](C)[C@H](OCc1ccccc1)C(C)C | 0.797 | 0.0789 | -0.138 | -0.0499 | -0.12 | -0.575 | -0.502 | 0.538 (inactive) | -0.0062 | 0.0373
O=C(NN=C1C[C@@H](O)[C@@H](O)[C@@H]2[C@@H]3C(=O)N(Cc4ccccc4)C(=O)[C@@H]3CC[C@@H]12)OCc1ccccc1 | -0.404 | 0.408 | -0.0229 | 0.155 | 0.495 | -0.358 | -0.871 | -0.119 (inactive) | -0.0711 | 0.233
COC(=O)[C@H](C)NC(=O)CCC1CC(OC(=O)NCCc2ccc(F)cc2)CC2(CCCC(COC(=O)NCCC(C)C)O2)O1 (stereo not given in full) | -0.279 | -0.0132 | -0.0407 | 1.11 | 0.824 | 1.26 | 0.888 | 0.033 (inactive) | 0.281 | -0.13

Structure (SMILES) | composite z-score [1] | composite z-score [2] | composite z-score [3] | composite z-score [4] | composite z-score [5] | composite z-score [6] | composite z-score [7] | z-score [8] | composite z-score [9] | composite z-score [10]
CCOC(=O)[C@H](CC(C)C)NC(=O)CCC1CC(OC(=O)NCc2cccc3ccccc23)CC2(CCCC(COC(=O)NCCC(C)C)O2)O1 (stereo not given in full) | -0.403 | 0.141 | -0.0547 | 0.176 | 0.193 | -0.0205 | 0.602 | 0.164 (inactive) | -0.128 | 0.003
CO[C@@H]1COC(=O)[C@@H]2CCCN2C(=O)[C@@H](C)COC(=O)CC=C[C@H]1C | -0.776 | 0.313 | -0.122 | 0.397 | 0.5 | 0.0187 | 1.02 | 0.719 (inactive) | 0.271 | 0.607
O=C1[C@H]2[C@H]3[C@H](O)[C@H](O)CC(=NOCc4ccccc4)[C@@H]3CC[C@H]2C(=O)N1Cc1ccc2c(c1)OCO2 | -0.138 | -0.247 | -0.0583 | 0.321 | 0.376 | 0.299 | -0.0604 | 1.1 (inactive) | 0.357 | 0.0922
O=C1CCCC=C1C(O)CCOC(c1ccccc1)(c1ccccc1)c1ccccc1 (stereo not given) | -0.282 | 0.422 | -0.144 | 0.0954 | -0.0617 | -0.229 | -0.132 | -0.0611 (inactive) | -0.405 | -0.069
C#CCCCON=C1C[C@@H](O)[C@@H](O)[C@@H]2[C@@H]3C(=O)N(c4ccc(F)cc4F)C(=O)[C@@H]3CC[C@@H]12 | -0.398 | 1.69 | -0.138 | 0.103 | 0.329 | 0.0095 | -0.114 | -0.236 (inactive) | 0.0638 | 0.235
CCOC(=O)[C@H](CC(C)C)NC(=O)CCC1CC(OC(=O)NCCc2ccc(F)cc2)CC2(CCCC(COC(=O)NCCOc3ccccc3)O2)O1 (stereo not given in full) | -0.715 | -0.409 | -0.0909 | 0.704 | 1.25 | 0.996 | 1.24 | 1.99 (inactive) | 0.283 | -0.374
COC(=O)[C@H]1[C@@H](O)[C@@]2(O)c3ccccc3O[C@@]2(c2ccccc2)[C@@H]1c1ccccc1 | 1.08 | 0.177 | -0.114 | 0.269 | 0.254 | -0.68 | 0.768 | -0.886 (inactive) | 0.0643 | -0.301
COC(=O)CC=C[C@@H](C)[C@@H](C=NOC[C@@H](O)[C@H]1O[C@@H]2OC(C)(C)O[C@@H]2[C@H]1O)NS(=O)(=O)c1ccc(C)cc1 | -0.383 | 0.746 | -0.171 | 0.347 | 0.463 | -0.0399 | -0.124 | 0.703 (inactive) | 0.155 | -0.641
CON=CC[C@@H]1C=C[C@H](OC(C)=O)[C@@H](COC(C)=O)O1 | -0.043 | 0.0682 | -0.0006 | 0.119 | 0.255 | -0.189 | -0.686 | 0.41 (inactive) | 0.143 | 0.151
COC(=O)[C@H](C)NC(=O)CCC1CC(OC(=O)NCCc2ccc(F)cc2)CC2(CCCC(COC(=O)NCc3cccc(C(F)(F)F)c3)O2)O1 (stereo not given in full) | -0.632 | 0.041 | -0.0265 | 0.624 | 1.36 | 0.0829 | 0.729 | 0.286 (inactive) | 0.829 | -0.0645
COC(=O)[C@H](C)NC(=O)CCC1CC(OC(=O)NCc2ccc3c(c2)OCO3)CC2(CCCC(COC(=O)NCC3CCCCC3)O2)O1 (stereo not given in full) | -0.632 | 0.0369 | -0.0158 | 0.847 | 1.08 | 0.586 | 1.18 | 0.0762 (inactive) | 0.315 | 0.231
COC(=O)[C@H](C)NC(=O)CCC1CC(OC(=O)NCc2ccc3c(c2)OCO3)CC2(CCCC(COC(=O)NCCc3ccccc3OC)O2)O1 (stereo not given in full) | -0.587 | 0.172 | -0.171 | 0.16 | 0.138 | 0.597 | 0.751 | 1.06 (inactive) | -0.17 | 0.0274
C[C@@H]1NC(=O)[C@@H](C)COC(=O)[C@H](C)NC(=O)[C@@H](C)COC1=O | -0.537 | 0.472 | -0.121 | 0.489 | 0.51 | -0.292 | 1.14 | -3.49 (inactive) | 0.253 | 0.0623
COc1ccc(O[C@H]2C=C[C@@H](c3ccccc3)O[C@@H]2CON=C(C)C)cc1 | 0.332 | -0.0694 | 0.0333 | -0.531 | -0.286 | 0.112 | -0.0241 | 0.359 (inactive) | -0.195 | 0.107
C=CC[C@@H]1C=C[C@H](ON=C(C)CCN2CCc3nc(-c4ccccc4)c(-c4ccccc4)cc3C2)[C@@H](CO)O1 | -0.374 | 1.11 | -0.2 | 0.34 | 0.65 | 0.464 | 0.942 | 1.23 (inactive) | 0.197 | 0.0393
CCCCc1nc2c(c3c1C[C@H](C)OC3)CN(CCOc1ccccc1)CC2 | -0.43 | 0.575 | -0.149 | 0.414 | 0.882 | 0.363 | 0.881 | -1.55 (inactive) | 0.192 | 0.213
